Reference: PubChem BioAssay (EPA / NIEHS)
Records with an inconclusive call do not appear. Some compounds were tested as several samples or in several runs, with calls that do not always agree. Activity calls are given as the source filed them. How the source made its calls, unless noted: active means hit-call score of the fitted dose curve at least 0.9, where 1 is the maximum; inactive means score below 0.9.

Key:
[1] = TOX21_p53_BLA_p2_viability: Viability Assessment in the Tox21 HCT-116 p53 Agonism Beta-lactamase Assay, Phase 2 (AID 2283591; active means hit-call score of the fitted dose curve at least 0.9, where 1 is the maximum;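 further: compound exposure lasted 16 h at 37 °C; actives lower the ATP signal meaning cytotoxicity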)
Method in brief: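 HCT116 p53-bla cells, 4000/well, dosed after 5 h plating (217-fold dilution of DMSO stocks) and incubated 16 h at 37C. Viability taken as cellular ATP by CellTiter-Glo luminescence after 30 min RT; signal loss marks cytotoxicity.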

[2] = biological target: Cellular tumor antigen p53 (Homo sapiens) (UniProt P04637); assay: TOX21_p53_BLA_p2_ratio: Tox21 HCT-116 p53 Agonism Beta-lactamase Assay, Ratio, Phase 2 (AID 2283592; active means hit-call score of the fitted dose curve at least 0.9, where 1 is the maximum)
Method in brief: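 Human colon HCT116 cells with an inducible p53 beta-lactamase reporter are exposed to test chemicals for 16 h at 37C. Reporter induction is read as the 460/530 nm emission ratio after CCF4-AM loading, normalized to DMSO.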

[3] = TOX21_p53_BLA_p3_viability: Viability Assessment in the Tox21 HCT-116 p53 Agonism Beta-lactamase Assay, Phase 3 (AID 2283593; active means hit-call score of the fitted dose curve at least 0.9, where 1 is the maximum;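 further: cells exposed to compound for 16 h before reading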)
Method in brief: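 HCT116 cells, 4000/well, dosed 5 h after plating by pin transfer (217-fold dilution from DMSO stock) and incubated 16 h at 37C, 5% CO2. Viability read as ATP luminescence with CellTiter-Glo after 30 min at room temperature.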

[4] = biological target: Cellular tumor antigen p53 (Homo sapiens) (UniProt P04637); assay: TOX21_p53_BLA_p3_ratio: Tox21 HCT-116 p53 Agonism Beta-lactamase Assay, Ratio, Phase 3 (AID 2283596; active means hit-call score of the fitted dose curve at least 0.9, where 1 is the maximum)
Method in brief: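 HCT116 p53-bla cells (4000/well) given compound in DMSO (217-fold dilution) after 5 h, incubated 16 h at 37C. CCF4-AM substrate 2 h at room temperature; 460/530 nm emission ratio, gain fitted against DMSO.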

[5] = TOX21_p53_BLA_p4_viability: Viability Assessment in the Tox21 HCT-116 p53 Agonism Beta-lactamase Assay, Phase 4 (AID 2283597; active means hit-call score of the fitted dose curve at least 0.9, where 1 is the maximum;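 further: hits lower the luminescence signal meaning cytotoxicity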)
Method in brief: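 Luminescent ATP readout (CellTiter-Glo, 30 min, room temperature) in the same wells as the p53 bla ratio. HCT116 cells were treated for 16 h at 37C with DMSO-dissolved compounds.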

[6] = TOX21_p53_BLA_p5_viability: Viability Assessment in the Tox21 HCT-116 p53 Agonism Beta-lactamase Assay, Phase 5 (AID 2283600; active means hit-call score of the fitted dose curve at least 0.9, where 1 is the maximum)
Method in brief: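 Seeded cells (4000/well) settle 5 h before compound addition. Plates then incubate 16 h at 37C, receive FRET substrate for 2 h, and finally CellTiter-Glo, with luminescence measured after a 30 min room-temperature incubation.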

[7] = biological target: Cellular tumor antigen p53 (Homo sapiens) (UniProt P04637); assay: TOX21_p53_BLA_p4_ratio: Tox21 HCT-116 p53 Agonism Beta-lactamase Assay, Ratio, Phase 4 (AID 2283601; active means hit-call score of the fitted dose curve at least 0.9, where 1 is the maximum)
Method in brief: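 HCT-116 p53 beta-lactamase reporter cells (4000/well) preincubated 5 h, then compound (217-fold dilution of DMSO stock) for 16 h at 37C. CCF4-AM substrate added 2 h at room temperature; 460/530 nm emission ratio fitted upward versus DMSO.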

[8] = CCTE_Shafer_MEA_dev_firing_rate_mean: CCTE's Neural Network Formation Assay for Mean Firing Rate, Shafer Lab (AID 2284031)
Method in brief: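 Primary rat cortical neurons on 48-well, 16-electrode MEAs (PEI-coated, laminin at plating), exposed from day 0 with compound renewed at DIV 5 and 9. Spikes recorded DIV 5, 7, 9, 12; well-mean firing rate collapsed to trapezoidal AUC, loss-of-signal vs DMSO.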

[9] = CCTE_Shafer_MEA_dev_per_burst_spike_percent: CCTE's Neural Network Formation Assay for Percent of Spikes in a Burst, Shafer Lab (AID 2284032)
Method in brief: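 Rat primary cortical neurons on 16-electrode MEA wells, dosed from plating day 0 for 12 days with renewal on DIV 5 and 9; spikes-in-bursts percentage averaged over bursting electrodes, collapsed as AUC across days 5, 7, 9, 12; loss direction versus DMSO.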

[10] = CCTE_Shafer_MEA_dev_burst_rate: CCTE's Neural Network Formation Assay for Burst Rate, Shafer Lab (AID 2284042)
Method in brief: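 Developmental network assay measuring how 12-day exposure of rat cortical neuron cultures alters bursting on extracellular MEA recordings. Values are AUC of well-mean burst rate across four recording days, relative to DMSO vehicle.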

[11] = CCTE_Shafer_MEA_dev_per_burst_interspike_interval: CCTE's Neural Network Formation Assay for Burst Interspike Interval, Shafer Lab (AID 2284044);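 further: mean spike spacing inside bursts as AUC over recordings on days 5 7 9 12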
Method in brief: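 Spontaneous activity of maturing rat cortical networks is recorded on DIV 5, 7, 9 and 12 under chronic compound exposure beginning at plating. Endpoint: burst interspike interval well-mean, collapsed into trapezoidal AUC and fitted in the negative direction relative to DMSO.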

[12] = CCTE_Shafer_MEA_dev_burst_duration_mean: CCTE's Neural Network Formation Assay for Mean Burst Duration, Shafer Lab (AID 2284045);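 on AC50: curve fitted for loss meaning shorter burst duration than DMSO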
Method in brief: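 Primary rat cortical neurons on 48-well 16-electrode MEA plates, exposed from day 0 with renewal at DIV 5 and 9; spontaneous activity recorded on days 5, 7, 9, 12. Well-mean burst duration across bursting electrodes, collapsed as trapezoidal AUC; DMSO baseline.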

[13] = CCTE_Shafer_MEA_dev_interburst_interval_mean: CCTE's Neural Network Formation Assay for Mean Interburst Interval, Shafer Lab (AID 2284046);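 further: well-mean interburst interval of bursting electrodes as AUC over four recording days; curve fitted for decrease in interburst interval relative to DMSO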
Method in brief: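 Network formation assay in primary rat cortical cultures, exposed from DIV 0 to 12. Mean interburst interval per well, integrated as AUC over four recordings.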

[14] = CCTE_Shafer_MEA_dev_inter_network_spike_interval_mean: CCTE's Neural Network Formation Assay for Mean Inter-network Spike Interval, Shafer Lab (AID 2284047)
Method in brief: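 Compound was given at plating to primary rat cortical neurons and renewed with full medium changes on DIV 5 and 9. Extracellular activity was recorded on days 5, 7, 9, 12; AUC values were fitted for loss relative to DMSO control.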

[15] = CCTE_Shafer_MEA_dev_network_spike_number: CCTE's Neural Network Formation Assay for Number of Network Spikes, Shafer Lab (AID 2284048);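 further: synchronized bursts across electrodes counted on days 5 7 9 12 and integrated as AUC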
Method in brief: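 Primary rat cortical neurons on PEI/laminin 48-well MEA plates, dosed from plating day 0 for 12 days, renewed at DIV 5 and 9. Network spike counts recorded DIV 5, 7, 9, 12, collapsed as trapezoidal AUC; DMSO baseline.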

[16] = CCTE_Shafer_MEA_dev_spike_duration_mean: CCTE's Neural Network Formation Assay for Mean Spike Duration, Shafer Lab (AID 2284051);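 further: mean network spike duration pooled as area under curve over DIV 5 to 12 recordings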
Method in brief: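 With DMSO as baseline, loss of mean network spike duration was scored from extracellular recordings of rat cortical neurons on MEA plates. Exposure spanned plating to DIV 12; the four recording days were collapsed into one AUC value.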

[17] = CCTE_Shafer_MEA_dev_network_spike_duration_std: CCTE's Neural Network Formation Assay for Standard Deviation of Network Spike Duration, Shafer Lab (AID 2284052);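 further: area under curve of spike duration SD across recording days 5 to 12; hits are decreases in network spike duration SD versus DMSO vehicle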
Method in brief: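 Developing networks of rat cortical neurons were exposed over twelve days in vitro on 48-well MEA plates. Trapezoidal AUC of recordings (DIV 5–12) was analysed for signal loss relative to DMSO vehicle.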

[18] = CCTE_Shafer_MEA_dev_per_network_spike_spike_number_mean: CCTE's Neural Network Formation Assay for Mean Number of Spikes in a Network Spike, Shafer Lab (AID 2284053)
Method in brief: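 First, rat cortical cells (1.5 x 10^5/well) were seeded onto MEA wells; second, dosing began at plating and was refreshed on DIV 5 and 9; finally, network-spike spike counts across DIV 5–12 were summarized as AUC.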

[19] = CCTE_Shafer_MEA_dev_per_network_spike_spike_percent: CCTE's Neural Network Formation Assay for Percent of Spikes in a Network Spike, Shafer Lab (AID 2284054)
Method in brief: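 Rat primary cortical neurons were grown on 48-well MEA plates (16 electrodes/well), exposed from plating day 0 through day 12, with treatment renewed on DIV 5 and 9. Percent of spikes within 0.05 s network-spike peaks was measured, summarised as AUC across days 5, 7, 9, 12.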

[20] = CCTE_Shafer_MEA_dev_LDH: CCTE's Lactate Dehydrogenase Assay for Cytotoxicity in the Neural Network Formation Assay, Shafer Lab (AID 2284068; active means hit-call score of the fitted dose curve at least 0.9, where 1 is the maximum;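 further: exposure for twelve days from plating with re-dosing on DIV 5 and 9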)
Method in brief: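 Developing rat cortical networks on MEA plates are exposed to compound for 12 days from plating. LDH activity is measured spectrophotometrically, with DMSO as baseline.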

[21] = CCTE_Shafer_MEA_dev_AB: CCTE's Alamar Blue Assay for Cytotoxicity in the Neural Network Formation Assay, Shafer Lab (AID 2284083; active means hit-call score of the fitted dose curve at least 0.9, where 1 is the maximum;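 further: resazurin reduction fluorescence as viability of cultured neurons; twelve days of exposure from plating with re-dosing on DIV 5 and 9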)
Method in brief: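 Cytotoxicity companion to the developmental MEA: primary rat cortical neurons, 12-day exposure starting day 0, compound refreshed DIV 5 and 9; resazurin fluorescence, fitted against DMSO vehicle.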

[22] = CCTE_Shafer_MEA_dev_mutual_information_norm: CCTE's Neural Network Formation Assay for Mutual Information Normalization, Shafer Lab (AID 2284091)
Method in brief: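 Primary rat cortical neurons on PEI-coated 48-well MEA plates, 1.5 x 10^5 cells/well, exposed from day 0 through day 12 with re-dosing at DIV 5 and 9. Mutual information between electrodes recorded days 5, 7, 9, 12; trapezoidal AUC, loss-of-signal fit versus DMSO.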

[23] = CCTE_Shafer_MEA_dev_correlation_coefficient_mean: CCTE's Neural Network Formation Assay for Mean Correlation Coefficient, Shafer Lab (AID 2284093)
Method in brief: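 Extracellular firing from rat cortical networks on 48-well MEAs, DMSO-referenced, negative fitting direction. Compound present from plating to DIV12; mean pairwise correlation per well integrated over DIV5–12 recordings by trapezoidal AUC.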

[24] = IUF_NPC1b_proliferation_BrdU_72hr: Leibniz Research Institute for Environmental Medicine (IUF) 72-hour Neural Progenitor Cell Bromodeoxyuridine (BrdU) Proliferation Assay (NPC1b) (AID 2284207)
Method in brief: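 BrdU luminescence ELISA quantified DNA synthesis over the last 16 h of a 72 h exposure, fitted against DMSO. Primary hNPC spheres from gestational week 16-19 cortex grown with EGF/FGF at 37C, pH 7.2-7.6.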

[25] = IUF_NPC1a_proliferation_area_72hr: Leibniz Research Institute for Environmental Medicine (IUF) 72-hour Neural Progenitor Cell Proliferation Area Assay (NPC1a) (AID 2284208)
Method in brief: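 Measured in 3D suspension: each well held one primary hNPC sphere grown with EGF and FGF at pH 7.2-7.6. Compound stayed on for 72 h, then area was imaged; spheres lacking growth factors defined reduced proliferation.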

[26] = IUF_NPC1_viability_72hr: Viability Assessment at 72 hours in the Leibniz Research Institute for Environmental Medicine (IUF) Neural Progenitor Cell Proliferation Assay (NPC1) (AID 2284209)
Method in brief: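 Human fetal-cortex neural progenitor spheres (0.25–0.35 mm, one per well) grown in EGF/FGF proliferation medium at 37C, pH 7.2-7.6, exposed 72 h without renewal; viability read as alamar blue resazurin-to-resorufin fluorescence relative to DMSO.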

Measured: AC50

Sequence of Cellular tumor antigen p53 (Homo sapiens) (P04637 whole entry, looked up): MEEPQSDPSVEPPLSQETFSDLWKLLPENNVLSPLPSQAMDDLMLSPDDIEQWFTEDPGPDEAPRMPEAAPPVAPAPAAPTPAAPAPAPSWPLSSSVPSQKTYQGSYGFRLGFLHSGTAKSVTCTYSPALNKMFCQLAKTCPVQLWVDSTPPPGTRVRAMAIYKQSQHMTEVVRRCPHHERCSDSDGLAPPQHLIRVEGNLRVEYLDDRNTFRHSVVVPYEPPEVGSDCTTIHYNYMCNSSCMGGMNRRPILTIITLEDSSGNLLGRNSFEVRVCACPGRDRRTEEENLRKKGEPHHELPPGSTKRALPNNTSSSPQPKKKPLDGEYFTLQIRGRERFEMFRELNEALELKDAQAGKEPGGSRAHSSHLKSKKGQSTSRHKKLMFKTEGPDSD

C[C@H](CS)C(=O)N1CCC[C@H]1C(=O)O
active: [12] 21.6 µM
inactive: [1] | [2] | [3] | [4] | [5] | [6] | [7] | [8] | [9] | [10] | [11] | [12] | [13] | [14] | [15] | [16] | [17] | [18] | [19] | [20] | [21] | [22] | [23] | [24] | [25] | [26]
